Experiment in all cases: log2 ratio of Biotin-Ahx-Ub-VS probe labelling (fragment/DMSO); higher = less target engagement (more negative = stronger competition), active = hit call of the paper (q ≤ 0.05, log2 ratio ≤ -1)
Common to all, as to details: compound concentration: 200 uM; treatment time: 3 h

For one experiment, the target named is T1, USP19 (UniProt O94966).
T1 sequence (whole entry): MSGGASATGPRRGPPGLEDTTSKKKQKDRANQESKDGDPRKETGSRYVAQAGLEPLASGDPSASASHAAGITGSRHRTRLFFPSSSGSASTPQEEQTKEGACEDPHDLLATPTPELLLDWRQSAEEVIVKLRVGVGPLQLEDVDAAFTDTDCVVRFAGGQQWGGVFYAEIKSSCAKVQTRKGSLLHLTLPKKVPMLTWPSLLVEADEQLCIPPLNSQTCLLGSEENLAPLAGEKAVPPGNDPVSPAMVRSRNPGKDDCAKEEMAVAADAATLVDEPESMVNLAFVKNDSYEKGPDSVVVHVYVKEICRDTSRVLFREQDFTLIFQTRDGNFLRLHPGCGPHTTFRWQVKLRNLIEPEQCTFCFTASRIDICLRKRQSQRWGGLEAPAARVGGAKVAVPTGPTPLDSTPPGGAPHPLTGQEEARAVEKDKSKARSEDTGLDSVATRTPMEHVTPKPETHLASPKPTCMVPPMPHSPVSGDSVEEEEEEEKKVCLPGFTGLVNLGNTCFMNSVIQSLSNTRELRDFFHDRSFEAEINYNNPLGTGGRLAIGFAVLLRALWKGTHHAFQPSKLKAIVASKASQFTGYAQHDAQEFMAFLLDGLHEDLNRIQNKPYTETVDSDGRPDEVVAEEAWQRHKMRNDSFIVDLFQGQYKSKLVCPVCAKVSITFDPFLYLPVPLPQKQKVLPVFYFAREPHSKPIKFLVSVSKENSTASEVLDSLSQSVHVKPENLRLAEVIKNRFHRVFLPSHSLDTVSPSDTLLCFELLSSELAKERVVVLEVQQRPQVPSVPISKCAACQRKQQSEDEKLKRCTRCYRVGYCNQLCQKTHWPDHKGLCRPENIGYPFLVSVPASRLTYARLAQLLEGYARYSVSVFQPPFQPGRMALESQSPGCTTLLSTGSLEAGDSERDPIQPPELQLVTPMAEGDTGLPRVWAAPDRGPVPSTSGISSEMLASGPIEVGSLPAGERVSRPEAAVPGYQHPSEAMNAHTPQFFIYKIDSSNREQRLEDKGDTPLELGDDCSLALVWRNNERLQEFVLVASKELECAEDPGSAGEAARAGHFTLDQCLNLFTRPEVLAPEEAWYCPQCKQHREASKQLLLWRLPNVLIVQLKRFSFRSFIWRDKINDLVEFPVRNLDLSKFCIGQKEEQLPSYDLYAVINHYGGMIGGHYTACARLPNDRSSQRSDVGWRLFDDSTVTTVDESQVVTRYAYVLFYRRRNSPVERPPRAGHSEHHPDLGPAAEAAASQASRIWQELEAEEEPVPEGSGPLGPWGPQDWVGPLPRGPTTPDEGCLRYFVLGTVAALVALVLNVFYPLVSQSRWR
A digest of the protocol: (§1)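 Triplicate samples of HEK293T lysate, 495 µg each, received fragment at 200 µM or vehicle for 3 h, followed by Biotin-Ahx-Ub-VS (0.5 µM final) for 1 h. After NeutrAvidin enrichment of labelled DUBs and LysC/trypsin digestion, peptides were run by diaPASEF LC-MS/MS. The values are average log2 fragment/vehicle ratios from global-median-normalised Spectronaut label-free quantities, tested by unpaired t-test on proteins having ≥2 unique peptides.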

A further experiment concerns the target T2, USP22 (UniProt Q9UPT9).
T2 sequence (whole entry): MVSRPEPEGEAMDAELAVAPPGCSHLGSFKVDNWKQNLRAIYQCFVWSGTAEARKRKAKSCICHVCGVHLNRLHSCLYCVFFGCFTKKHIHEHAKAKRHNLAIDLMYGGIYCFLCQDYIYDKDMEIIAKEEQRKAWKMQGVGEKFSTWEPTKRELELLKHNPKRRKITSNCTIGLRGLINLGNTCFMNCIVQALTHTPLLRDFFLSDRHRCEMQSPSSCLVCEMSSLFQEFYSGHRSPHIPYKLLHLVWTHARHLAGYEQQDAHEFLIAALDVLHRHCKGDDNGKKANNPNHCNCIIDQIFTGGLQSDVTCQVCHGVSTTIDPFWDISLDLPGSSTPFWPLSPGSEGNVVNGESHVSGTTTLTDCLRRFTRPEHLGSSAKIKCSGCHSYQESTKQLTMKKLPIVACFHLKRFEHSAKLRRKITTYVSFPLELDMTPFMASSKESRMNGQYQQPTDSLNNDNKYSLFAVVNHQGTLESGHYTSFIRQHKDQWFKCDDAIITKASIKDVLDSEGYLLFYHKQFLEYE
A digest of the protocol: as §1

The target of another experiment is USP24 (UniProt Q9UPU5). The method in brief: as §1
In a further experiment the target is T3, USP25 (UniProt Q9UHP3).
T3 sequence (whole entry): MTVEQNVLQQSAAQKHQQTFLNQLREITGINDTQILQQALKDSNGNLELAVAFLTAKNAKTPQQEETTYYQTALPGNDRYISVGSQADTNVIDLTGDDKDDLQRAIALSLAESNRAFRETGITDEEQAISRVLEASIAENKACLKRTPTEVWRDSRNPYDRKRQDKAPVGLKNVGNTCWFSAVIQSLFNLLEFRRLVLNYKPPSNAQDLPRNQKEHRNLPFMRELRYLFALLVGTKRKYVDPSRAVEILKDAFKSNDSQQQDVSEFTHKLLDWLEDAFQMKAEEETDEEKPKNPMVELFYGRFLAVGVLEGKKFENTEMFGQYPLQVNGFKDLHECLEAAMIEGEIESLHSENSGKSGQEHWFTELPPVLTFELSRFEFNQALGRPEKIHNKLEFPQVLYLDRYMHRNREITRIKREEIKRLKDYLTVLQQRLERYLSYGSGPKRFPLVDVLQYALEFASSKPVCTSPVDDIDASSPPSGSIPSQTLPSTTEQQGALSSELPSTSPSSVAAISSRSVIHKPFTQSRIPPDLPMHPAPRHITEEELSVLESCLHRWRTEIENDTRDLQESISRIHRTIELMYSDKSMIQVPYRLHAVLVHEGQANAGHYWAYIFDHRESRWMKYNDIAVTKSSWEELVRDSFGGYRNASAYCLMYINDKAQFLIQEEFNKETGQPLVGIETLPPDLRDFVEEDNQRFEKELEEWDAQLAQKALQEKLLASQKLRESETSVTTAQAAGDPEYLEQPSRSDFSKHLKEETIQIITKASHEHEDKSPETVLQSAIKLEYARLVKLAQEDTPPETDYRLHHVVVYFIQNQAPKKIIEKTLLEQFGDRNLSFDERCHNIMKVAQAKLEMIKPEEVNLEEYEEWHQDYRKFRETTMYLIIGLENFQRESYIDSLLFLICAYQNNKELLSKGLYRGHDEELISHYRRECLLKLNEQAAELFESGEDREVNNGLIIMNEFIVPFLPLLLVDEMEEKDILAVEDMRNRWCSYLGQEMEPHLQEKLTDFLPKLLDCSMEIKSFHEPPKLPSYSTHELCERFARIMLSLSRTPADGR
The method in brief: as §1

A further experiment has as its target T4, USP28 (UniProt Q96RU2).
T4 sequence (whole entry): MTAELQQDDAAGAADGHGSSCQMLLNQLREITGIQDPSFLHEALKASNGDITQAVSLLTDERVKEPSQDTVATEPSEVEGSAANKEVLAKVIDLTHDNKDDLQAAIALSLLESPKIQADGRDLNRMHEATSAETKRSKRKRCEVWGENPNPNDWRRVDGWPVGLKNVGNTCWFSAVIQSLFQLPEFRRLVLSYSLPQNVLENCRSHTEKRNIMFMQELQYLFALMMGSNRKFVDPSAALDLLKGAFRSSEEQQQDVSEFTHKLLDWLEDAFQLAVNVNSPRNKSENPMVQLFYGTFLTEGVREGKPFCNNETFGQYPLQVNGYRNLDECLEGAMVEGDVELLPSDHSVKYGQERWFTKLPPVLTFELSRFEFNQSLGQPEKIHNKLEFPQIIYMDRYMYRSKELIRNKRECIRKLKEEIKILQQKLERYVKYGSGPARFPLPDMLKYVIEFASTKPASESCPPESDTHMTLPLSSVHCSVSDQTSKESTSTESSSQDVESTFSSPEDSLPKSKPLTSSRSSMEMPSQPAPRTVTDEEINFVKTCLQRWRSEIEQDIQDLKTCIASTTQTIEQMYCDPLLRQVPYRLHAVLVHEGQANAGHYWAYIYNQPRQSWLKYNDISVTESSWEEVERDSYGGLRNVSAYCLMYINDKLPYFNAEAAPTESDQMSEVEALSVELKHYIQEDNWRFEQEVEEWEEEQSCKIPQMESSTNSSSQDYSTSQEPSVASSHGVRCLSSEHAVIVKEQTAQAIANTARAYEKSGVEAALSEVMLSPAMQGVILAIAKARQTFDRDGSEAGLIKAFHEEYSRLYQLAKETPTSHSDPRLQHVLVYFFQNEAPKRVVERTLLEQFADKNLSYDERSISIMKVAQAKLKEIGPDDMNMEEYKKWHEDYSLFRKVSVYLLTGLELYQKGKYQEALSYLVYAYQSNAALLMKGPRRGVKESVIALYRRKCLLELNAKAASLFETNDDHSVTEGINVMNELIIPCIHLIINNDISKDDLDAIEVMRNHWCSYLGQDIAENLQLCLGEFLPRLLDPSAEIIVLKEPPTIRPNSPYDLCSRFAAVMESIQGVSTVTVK
A digest of the protocol:
as §1

A number with no mark means an inactive call.

Chain of USP24 (Q9UPU5 whole entry): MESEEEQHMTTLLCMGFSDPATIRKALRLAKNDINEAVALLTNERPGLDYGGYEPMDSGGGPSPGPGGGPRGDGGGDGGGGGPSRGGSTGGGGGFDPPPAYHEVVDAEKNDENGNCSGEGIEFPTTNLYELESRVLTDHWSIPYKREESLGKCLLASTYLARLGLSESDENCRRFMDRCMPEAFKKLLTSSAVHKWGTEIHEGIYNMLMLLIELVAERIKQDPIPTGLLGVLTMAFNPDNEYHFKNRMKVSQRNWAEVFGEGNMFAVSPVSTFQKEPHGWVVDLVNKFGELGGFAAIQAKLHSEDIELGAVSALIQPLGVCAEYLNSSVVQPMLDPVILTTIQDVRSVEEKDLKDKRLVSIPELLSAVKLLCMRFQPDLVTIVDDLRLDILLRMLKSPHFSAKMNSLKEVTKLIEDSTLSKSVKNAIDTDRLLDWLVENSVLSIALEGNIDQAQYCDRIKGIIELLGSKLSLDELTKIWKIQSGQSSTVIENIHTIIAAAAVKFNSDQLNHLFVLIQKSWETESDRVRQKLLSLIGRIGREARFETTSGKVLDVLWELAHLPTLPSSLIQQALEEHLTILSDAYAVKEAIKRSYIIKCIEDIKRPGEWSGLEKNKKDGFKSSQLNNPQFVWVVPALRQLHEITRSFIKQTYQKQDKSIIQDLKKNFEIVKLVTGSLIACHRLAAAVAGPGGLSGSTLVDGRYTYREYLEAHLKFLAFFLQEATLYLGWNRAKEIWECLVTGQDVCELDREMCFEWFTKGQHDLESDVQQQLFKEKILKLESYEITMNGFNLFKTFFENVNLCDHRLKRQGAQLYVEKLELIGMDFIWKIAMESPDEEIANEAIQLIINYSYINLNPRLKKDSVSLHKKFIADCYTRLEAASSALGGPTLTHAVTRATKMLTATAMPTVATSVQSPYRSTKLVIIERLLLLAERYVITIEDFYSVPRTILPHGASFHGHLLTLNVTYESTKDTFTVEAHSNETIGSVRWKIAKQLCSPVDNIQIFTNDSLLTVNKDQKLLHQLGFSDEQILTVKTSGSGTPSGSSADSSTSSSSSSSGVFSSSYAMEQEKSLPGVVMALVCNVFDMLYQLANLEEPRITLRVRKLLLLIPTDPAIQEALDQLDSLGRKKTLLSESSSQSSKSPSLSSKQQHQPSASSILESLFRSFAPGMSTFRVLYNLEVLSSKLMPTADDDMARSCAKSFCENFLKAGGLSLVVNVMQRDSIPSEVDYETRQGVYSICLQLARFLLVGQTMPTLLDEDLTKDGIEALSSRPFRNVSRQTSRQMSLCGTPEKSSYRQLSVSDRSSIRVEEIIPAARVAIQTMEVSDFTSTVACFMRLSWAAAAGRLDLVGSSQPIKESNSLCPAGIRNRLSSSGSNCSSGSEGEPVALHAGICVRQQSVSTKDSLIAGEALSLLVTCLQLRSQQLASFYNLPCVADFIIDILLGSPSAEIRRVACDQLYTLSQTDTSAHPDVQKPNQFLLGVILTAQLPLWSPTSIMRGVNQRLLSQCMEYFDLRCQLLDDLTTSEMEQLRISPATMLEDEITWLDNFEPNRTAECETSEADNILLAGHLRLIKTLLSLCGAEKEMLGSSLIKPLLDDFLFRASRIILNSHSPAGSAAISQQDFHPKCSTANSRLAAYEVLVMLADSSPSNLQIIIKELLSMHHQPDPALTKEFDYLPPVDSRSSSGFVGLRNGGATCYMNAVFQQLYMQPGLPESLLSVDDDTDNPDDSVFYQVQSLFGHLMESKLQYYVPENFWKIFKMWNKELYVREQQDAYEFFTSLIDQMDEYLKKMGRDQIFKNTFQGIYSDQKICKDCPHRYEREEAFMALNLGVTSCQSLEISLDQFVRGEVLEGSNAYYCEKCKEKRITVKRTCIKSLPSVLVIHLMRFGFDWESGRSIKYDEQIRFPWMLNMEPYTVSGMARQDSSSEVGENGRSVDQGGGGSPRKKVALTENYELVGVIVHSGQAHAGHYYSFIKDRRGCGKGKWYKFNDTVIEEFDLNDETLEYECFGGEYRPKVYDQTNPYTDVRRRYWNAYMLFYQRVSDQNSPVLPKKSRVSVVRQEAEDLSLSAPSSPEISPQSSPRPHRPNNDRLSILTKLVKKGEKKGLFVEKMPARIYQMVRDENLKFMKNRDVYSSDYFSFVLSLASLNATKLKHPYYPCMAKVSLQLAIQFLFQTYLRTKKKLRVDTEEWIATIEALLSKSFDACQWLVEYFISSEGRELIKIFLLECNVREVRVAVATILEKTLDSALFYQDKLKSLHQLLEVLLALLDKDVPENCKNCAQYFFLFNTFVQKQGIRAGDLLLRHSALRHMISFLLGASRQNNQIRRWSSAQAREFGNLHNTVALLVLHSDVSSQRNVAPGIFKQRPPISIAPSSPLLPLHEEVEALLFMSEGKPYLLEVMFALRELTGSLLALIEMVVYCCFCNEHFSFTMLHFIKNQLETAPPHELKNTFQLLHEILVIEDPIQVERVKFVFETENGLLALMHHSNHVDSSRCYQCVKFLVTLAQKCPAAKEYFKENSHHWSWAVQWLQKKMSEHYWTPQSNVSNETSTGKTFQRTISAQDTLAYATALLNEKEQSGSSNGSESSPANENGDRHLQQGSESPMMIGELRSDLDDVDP

Take `COc1ccc(Cl)cc1NC(=O)CCl`: the “log2 ratio of Biotin-Ahx-Ub-VS probe labelling” value with USP19 is -0.52; in the experiment with USP22 it was -0.388; with USP24, -1.54 (active); in the experiment with USP25, -0.784; with USP28 it was -0.959.

Values taken from the supplement of paper PMC11732987, “Enantioselective OTUD7B fragment discovery through chemoproteomics screening and high-throughput optimisation” (Communications Chemistry, 2025).
